Inconclusive results are not listed. Activity calls are given as the source filed them. Calls follow the shape of the dose curve; as a rule, active = well fitted cell-killing curve with a large enough effect; inconclusive = small, poorly fitted or top-dose-only effect, or effect the other way; inactive = flat fitted curve, though single readings scatter.
Key:
Assay in all cases: Primary qHTS to identify gynecologic anti-cancer compounds using libraries of approved drugs and bioactive compounds (AID 1345084); also: nearly all actives have a fitted effect of over 55% in size
C33A = details: Gynecologic cancer cell panel viability, ATPlite luminescence, 48 h; series mostly up to 57.5 µM
Method in brief: (§1)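 Measured: luminescence after ATPlite addition (15 min, RT). Exposure: 48 h, 37 C, 5% CO2.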

CASKI = details: Gynecologic cancer cell panel viability, ATPlite luminescence, 48 h; series mostly up to 57.5 µM
Method in brief: as §1

Es-2 = details: Gynecologic cancer cell panel viability, ATPlite luminescence, 48 h; series mostly up to 57.5 µM
Method in brief: as §1

HeLa = details: Gynecologic cancer cell panel viability, ATPlite luminescence, 48 h; series mostly up to 57.5 µM
Method in brief: as §1

Hek293T = details: Gynecologic cancer cell panel viability, ATPlite luminescence, 48 h, control line for the selectivity index; series mostly up to 57.5 µM
Method in brief: as §1

OV90 = details: Gynecologic cancer cell panel viability, ATPlite luminescence, 48 h; series mostly up to 57.5 µM
Method in brief: as §1

PA-1 = details: Gynecologic cancer cell panel viability, ATPlite luminescence, 48 h; series mostly up to 57.5 µM
Method in brief: as §1

SKOV3 = details: Gynecologic cancer cell panel viability, ATPlite luminescence, 48 h; series mostly up to 57.5 µM
Method in brief: as §1

JEG-3 = details: Gynecologic cancer cell panel viability, ATPlite luminescence, 48 h; series mostly up to 57.5 µM
Method in brief: as §1
% is scaled to controls: 0 for no effect and ±100 for the full control effect; potency is read from the fitted curve at half-maximal effect.

COC1CC(OC2CCC3(C=O)C(CCC4C3CCC3(C)C(C5=CC(=O)OC5)CCC43O)C2)OC(C)C1OC1OC(CO)C(O)C(O)C1O (configuration not stated)
active: Potency (C33A) 0.158 µM | Potency (CASKI) 1.12 µM | Potency (Es-2) 0.355 µM | Potency (HeLa) 0.282 µM | Potency (Hek293T) 0.398 µM | Potency (OV90) 0.891 µM | Potency (PA-1) 0.501 µM | Potency (SKOV3) 0.355 µM

C[C@@]12C[C@@H](c3ccoc3)OC(=O)C1CC[C@]1(C)[C@H]2[C@H]2C=C[C@]1(O)C(=O)O2 (some centres not stated)
inactive: Potency (C33A) | Potency (CASKI) | Potency (Es-2) | Potency (HeLa) | Potency (Hek293T) | Potency (JEG-3) | Potency (OV90) | Potency (PA-1) | Potency (SKOV3)

C/C=C(\C)C(=O)OC1CC2C(CC=C3CC(OC4CC(OC)C(OC5CC(OC)C(OC6OC(C)C(OC7OC(CO)C(O)C(O)C7O)C(OC)C6O)C(C)O5)C(C)O4)CCC32C)C2(O)CCC(C(C)=O)C12C (configuration not stated)
inactive: activity change, negative = cytotoxicity (C33A) 3.18% [at 11.6 µM] | activity change, negative = cytotoxicity (CASKI) 19.1% [at 11.6 µM] | activity change, negative = cytotoxicity (Es-2) 3.55% [at 11.6 µM] | activity change, negative = cytotoxicity (HeLa) -1.26% [at 11.6 µM] | activity change, negative = cytotoxicity (Hek293T) 2.23% [at 11.6 µM] | activity change, negative = cytotoxicity (JEG-3) 1.45% [at 11.6 µM] | activity change, negative = cytotoxicity (OV90) 8.31% [at 11.6 µM] | activity change, negative = cytotoxicity (PA-1) -3.75% [at 11.6 µM] | activity change, negative = cytotoxicity (SKOV3) 18.2% [at 11.6 µM]

CCN1C[C@]2(OC(=O)c3ccccc3NC(C)=O)CC[C@H](OC)[C@@]34[C@@H]2C[C@@H]([C@@H]13)[C@@]1(O)C[C@H](OC)[C@H]2C[C@@H]4[C@]1(O)[C@H]2OC
inactive: Potency (C33A) | Potency (CASKI) | Potency (Es-2) | Potency (HeLa) | Potency (Hek293T) | Potency (JEG-3) | Potency (OV90) | Potency (PA-1) | Potency (SKOV3)

CC[C@H]1CN2CC[C@H]1C[C@H]2[C@H](O)c1ccnc2ccc(OC)cc12
inactive: Potency (C33A) | Potency (CASKI) | Potency (Es-2) | Potency (HeLa) | Potency (Hek293T) | Potency (JEG-3) | Potency (PA-1) | Potency (SKOV3)

CC12CCC3C(CCC4(O)CC(O)CCC34C=O)C1(O)CCC2C1=CC(=O)OC1 (configuration not stated)
active: Potency (C33A) 1 µM | Potency (CASKI) 7.08 µM | Potency (Es-2) 1.12 µM | Potency (HeLa) 1.78 µM | Potency (Hek293T) 1.26 µM | Potency (OV90) 7.08 µM | Potency (PA-1) 1.12 µM | Potency (SKOV3) 1.58 µM

CC1C/C=C/C(O)C(O)CC/C=C/c2cc(O)cc(O)c2C(=O)O1 (configuration not stated)
inactive: Potency (C33A) | Potency (CASKI) | Potency (Es-2) | Potency (HeLa) | Potency (Hek293T) | Potency (JEG-3) | Potency (OV90) | Potency (PA-1) | Potency (SKOV3)

CC1=C2C[C@H]3[C@@H](CC=C4C[C@@H](O)CC[C@@]43C)[C@@H]2CC[C@]12O[C@@H]1C[C@H](C)CN[C@H]1[C@H]2C
inactive: Potency (C33A) | Potency (CASKI) | Potency (Es-2) | Potency (HeLa) | Potency (Hek293T) | Potency (JEG-3) | Potency (OV90) | Potency (PA-1) | Potency (SKOV3)

COc1cc(C(=O)O[C@H]2[C@@H]3C=CO[C@@H](O[C@@H]4O[C@H](CO)[C@@H](O)[C@H](O)[C@H]4O)[C@@H]3[C@@]3(CO)O[C@@H]23)ccc1O
inactive: Potency (C33A) | Potency (CASKI) | Potency (Es-2) | Potency (HeLa) | Potency (Hek293T) | Potency (JEG-3) | Potency (OV90) | Potency (PA-1) | Potency (SKOV3)

COCC1OC(=O)c2coc3c2C1(C)C1=C(C3=O)C2CCC(=O)C2(C)CC1O (configuration not stated)
inactive: Potency (C33A) | Potency (CASKI) | Potency (Es-2) | Potency (HeLa) | Potency (Hek293T) | Potency (JEG-3) | Potency (OV90) | Potency (PA-1) | Potency (SKOV3)

CCc1c(C(=O)C(N)=O)c2c(OCC(=O)OC)cccc2n1Cc1ccccc1
inactive: Potency (C33A) | Potency (CASKI) | Potency (Es-2) | Potency (HeLa) | Potency (Hek293T) | Potency (JEG-3) | Potency (OV90) | Potency (PA-1) | Potency (SKOV3)

CCCN1CCO[C@H]2c3cc(O)ccc3OC[C@@H]21
inactive: Potency (C33A) | Potency (CASKI) | Potency (Es-2) | Potency (HeLa) | Potency (Hek293T) | Potency (JEG-3) | Potency (OV90) | Potency (PA-1) | Potency (SKOV3)

CN(C)CCc1c[nH]c2ccc(CN3CCN(C)S3(=O)=O)cc12
inactive: Potency (C33A) | Potency (CASKI) | Potency (Es-2) | Potency (HeLa) | Potency (Hek293T) | Potency (JEG-3) | Potency (OV90) | Potency (PA-1) | Potency (SKOV3)

C=CC(C)(C)c1[nH]c2cccc3c2c1C[C@@H]1[C@@H]3[C@@H](OC(C)=O)[C@H](C)CN1C
inactive: Potency (C33A) | Potency (CASKI) | Potency (Es-2) | Potency (HeLa) | Potency (Hek293T) | Potency (JEG-3) | Potency (OV90) | Potency (PA-1) | Potency (SKOV3)

C=C(CO)C(=O)O[C@H]1C/C(C)=C/CC/C(CO)=C/[C@H]2OC(=O)C(=C)[C@H]12
inactive: Potency (C33A) | Potency (CASKI) | Potency (Es-2) | Potency (HeLa) | Potency (Hek293T) | Potency (JEG-3) | Potency (OV90) | Potency (PA-1) | Potency (SKOV3)

COC1C(O)C(OC2CCC3(C=O)C(CCC4C3CCC3(C)C(C5=CC(=O)OC5)CCC43O)C2)OC(C)C1OC1OC(CO)C(O)C(O)C1O (configuration not stated)
active: Potency (C33A) 0.501 µM | Potency (Es-2) 0.891 µM | Potency (HeLa) 1.26 µM | Potency (Hek293T) 1 µM | Potency (JEG-3) 2.24 µM | Potency (OV90) 3.55 µM | Potency (SKOV3) 0.708 µM

COC1CC(OC2CCC3(C)C(CCC4C3CCC3(C)C(C5=CC(=O)OC5)C(OC(C)=O)CC43O)C2)OC(C)C1OC1OC(CO)C(O)C(O)C1O (configuration not stated)
active: Potency (C33A) 3.16 µM | Potency (HeLa) 2.82 µM | Potency (Hek293T) 3.16 µM

Reference: PubChem BioAssay (NCATS)
